Data as given in PubChem BioAssay AID651640 (Broad Institute, 2012).
The campaign covered roughly 350,000 compounds. About 6,000 (1.7%) were called active. Not shown: some 5% with an inconclusive outcome. Only a selection was taken, and actives are over-represented in it overall. Values without a mark were called inactive. Cut-off read from the data, not from the text of the source: active = CPE inhibition above about 20% (passing the limit was not always enough); inconclusive = no clear call, values can overlap the other calls; tested in BHK-21 cells.

Test: inhibitors of DENV2 cytopathic effect, primary screen, cell-based, plate reader, single concentration (AID 651640);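 note: 0% = median of neutral control wells and 100% = median of positive control wells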
Details: DENV2-infected cells, cytopathic effect rescue, at 9.99 µM, active compounds read high

SMILES | CPE inhibition
OC(CCl)CCl | 32.4% (active)
O=C(Nc1ccc2c(c1)[C@@H]1C[C@H](CC(=O)N3CCOCC3)O[C@@H](CO)[C@@H]1O2)C1CCOCC1 | 14.6%
Cc1ccc(S(=O)(=O)Nc2ccc3c(c2)C(=O)N([C@@H](C)CO)C[C@@H](C)[C@@H](CN(C)Cc2ccncc2)O3)cc1 | 2.98%
C[C@@H]1CN([C@@H](C)CO)C(=O)c2cc(-c3cncnc3)cnc2O[C@@H]1CN(C)C(=O)c1ccccc1F | 16.7%
COc1ccc2c3c([nH]c2c1)[C@H](CO)N(Cc1ccccc1Cl)CC31CN(C(=O)C2CC2)C1 | 53.5% (active)
Cc1ccc(S(=O)(=O)N(C)C[C@@H]2Oc3ccc(NC(=O)NC4CCCCC4)cc3C(=O)N([C@@H](C)CO)C[C@H]2C)cc1 | 23.4% (active)
O=C(C[C@H]1CC[C@H]2[C@@H](COC[C@@H](O)CN2Cc2nccs2)O1)NCc1ccccc1Cl | -3.47%
C[C@H]1CCCCO[C@H](CN(C)C(=O)CCC(F)(F)F)[C@@H](C)CN([C@@H](C)CO)C(=O)c2cc(NC(=O)Nc3ccc4c(c3)OCO4)ccc2O1 | -12.5%
COc1ccc(/C=C/C(=O)c2ccc(OC)cc2O)cc1 | 64.1% (active)
COc1ccc2c3c([nH]c2c1)[C@@H](CO)N(Cc1cc(F)ccc1F)CC31CCN(C(=O)C2CCC2)CC1 | 8.85%
Cc1cccc(C(=O)NC2CCN(CC(=O)Nc3cccc(Cl)c3)CC2)c1 | 39% (active)
Clc1cccc2c1C1CC2CCN1Cc1ccccc1 (configuration not stated) | -7.07%
C[C@@H]1CN([C@@H](C)CO)C(=O)c2cc(NC(=O)Cc3ccccc3)ccc2O[C@@H]1CN(C)Cc1ccc(Oc2ccccc2)cc1 | -2.18%
COc1ccccc1-c1cnc2c(c1)C(=O)N([C@H](C)CO)C[C@@H](C)[C@@H](CN(C)CC1CCCC1)O2 | 23.1%
COc1ccc(-c2cc(NC=O)c3ncc(-c4ccccc4)n3c2)cc1OC | 8.91%
Cc1ccc(S(=O)(=O)NCC[C@@H]2CC[C@H](NC(=O)CC3CC3)[C@H](CO)O2)cc1 | -2.24%
CN1[C@@H]2CN(C(=O)C3CCCCC3)c3ccccc3[C@@H]2[C@@H]1CO | -5.31%
Cc1ccccc1S(=O)(=O)N1[C@H](C#N)[C@H](c2ccccc2)[C@H]1CO | 9.21%
O=C1CCC/C=C\C[C@@H](CC(=O)N(CCO)Cc2ccccc2)C(=O)NCCO1 | -1.93%
CO[C@H]1CN(C)C(=O)c2cc(NS(C)(=O)=O)ccc2OC[C@H](C)N(C(=O)C2CCCC2)C[C@H]1C | -6.55%
O=c1[nH]c(-c2ccccc2)cn1C1CCN(Cc2ccc(-c3nc4ccc(F)cc4nc3-c3ccccc3)cc2)CC1 | 33.2% (active)

SMILES | CPE inhibition
CCCNC(=O)N1[C@H](CO)[C@@H]2c3ccccc3N(C(=O)C3CCOCC3)C[C@@H]21 | 9.68%
N#Cc1ccc(-c2ccc([C@@H]3[C@H]4CNC[C@@H]3N4Cc3cc(F)ccc3F)cc2)cc1 | -0.209%
Cc1cccc(-c2ccc([C@@H]3[C@H](CO)N4CCCCN(Cc5ccncc5)C[C@@H]34)cc2)c1 | -6.55%
COc1ccccc1-c1cn(CC[C@H]2CC[C@@H](NC(=O)CCN3CCCCC3)[C@@H](CO)O2)nn1 | -1.83%
COC(=O)[C@@H]1[C@@H](CO)[C@@H]2Cn3c(ccc(C4=CCCC4)c3=O)[C@@H]2N1Cc1cncnc1 | -0.488%
CC(C)C#Cc1ccc2c(c1)O[C@@H](CN(C)Cc1ccncc1)[C@@H](C)CN([C@@H](C)CO)S2(=O)=O | -4.86%
CC(C)NC(=O)N(C)C[C@H]1Oc2ncc(-c3ccccc3F)cc2C(=O)N([C@@H](C)CO)C[C@@H]1C | -8.68%
C[C@@H]1CN([C@@H](C)CO)C(=O)c2cc(/C=C/c3ccccc3)cnc2O[C@H]1CN(C)C(=O)Nc1ccc(C(F)(F)F)cc1 | 22.8% (active)
O=C(C[C@H]1CC[C@H]2[C@@H](COC[C@@H](O)CN2S(=O)(=O)c2ccc(Cl)cc2)O1)NCCN1CCCCC1 | 23.7% (active)
O=C(CN1CCN(c2ccccc2)CC1)Nc1ccc(F)cc1 | -6.81%
C/C=C/c1cnc2c(c1)C(=O)N([C@@H](C)CO)C[C@@H](C)[C@@H](CN(C)C(=O)c1cnccn1)O2 | 2.38%
CC(C)NC(=O)N1[C@@H]2CN(C(=O)Nc3ccc(F)cc3)c3ccccc3[C@@H]2[C@@H]1CO | 8.2%
COc1ccc2c3c([nH]c2c1)[C@@H](CO)N(Cc1nccs1)CC31CCN(C(=O)C2CCCC2)CC1 | -11.8%
Cc1ccccc1-c1ccc([C@@H]2[C@@H](CO)N3CCCCN(C(=O)Nc4cccc(F)c4)C[C@H]23)cc1 | -1.69%
COc1ccc(NC(=O)N(C)C[C@H]2OCCCC[C@@H](C)Oc3ccc(NS(=O)(=O)c4ccc(F)cc4)cc3C(=O)N([C@H](C)CO)C[C@H]2C)cc1 | 10.2%
C[C@H](CO)N1C[C@H](C)[C@@H](CN(C)Cc2ccncc2)Oc2ccc(NC(=O)Nc3ccccc3)cc2C1=O | 7.94%
N#C[C@H]1N[C@H](CO)[C@H]1c1ccc(-c2cccc(F)c2)cc1 | 3.16%
O=C(C1CCCN(S(=O)(=O)c2ccccc2)C1)N1CCN(c2ccc(F)cc2)CC1 (configuration not stated) | -0.979%
C/C=C/c1ccc2c(c1)O[C@@H](CN(C)S(=O)(=O)c1ccc(F)cc1)[C@@H](C)CN([C@H](C)CO)S2(=O)=O | 1.09%
C[C@H](CO)N1C[C@H](C)[C@@H](CN(C)CC2CC2)Oc2ccc(NC(=O)Nc3ccccc3)cc2CC1=O | 7.45%
COC(=O)c1c(-c2ccc(OC)cc2)c2c(c3c4cc(OC)ccc4n(S(=O)(=O)c4ccc(F)cc4)c13)C(=O)N(C)C2 | 44.7% (active)
